# Reference: PubChem BioAssay (Tox21)
# Records with an inconclusive call do not appear. Entries that show only a call come without a potency. Calls of active or inactive are those of the source. Calls come from the whole dose curve.
# How the values were obtained:
# [1] = target: Acetylcholinesterase (Homo sapiens) (UniProt P22303); assay: Acetylcholinesterase (AChE) small molecule antagonists: colormetric cell-based qHTS assay (AID 1347395); note: nearly all actives have a fitted effect of over 30% in size; note: potency is the fitted concentration of half-maximal effect
# In short: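 Homogeneous whole-cell format. SH-SY5Y cells seeded overnight, dosed with compound (30 min, 37 C, 5% CO2), then given DTNB/acetylthiocholine cocktail for 90 min at 37 C; colorimetric signal.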
# [2] = target: Acetylcholinesterase (Homo sapiens) (UniProt P22303); assay: Acetylcholinesterase (AChE) small molecule antagonists: enzyme-based qHTS assay (AID 1347397); settings: Potency: AChE enzyme activity inhibition; outcome: AChE enzyme activity inhibition; note: nearly all actives have a fitted effect of over 55% in size
# In short: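 Enzyme inhibition was scored from DTNB-detected thiocholine formed by recombinant human AChE acting on acetylthiocholine. The 30 min compound preincubation and 10 min substrate reaction were both run at room temperature, with DMSO as vehicle control.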
# [3] = target: Acetylcholinesterase (Homo sapiens) (UniProt P22303); assay: Acetylcholinesterase (AChE) small molecule antagonists: enzyme-based qHTS assay with human liver microsomes (AID 1347399); settings: Potency: qHTS inhibition; outcome: qHTS inhibition; note: nearly all actives have a fitted effect of over 60% in size
# In short: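 Recombinant human AChE (50 mU/mL in the enzyme mix) and human liver microsomes (0.25 mg/mL final) were preincubated with compound and NADPH (0.25 mg/mL final) for 30 min at 37 C. Acetylthiocholine/DTNB was then added; thiocholine was read colorimetrically after 10 min at room temperature.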
# Acetylcholinesterase (Homo sapiens), sequence (P22303 whole entry, looked up): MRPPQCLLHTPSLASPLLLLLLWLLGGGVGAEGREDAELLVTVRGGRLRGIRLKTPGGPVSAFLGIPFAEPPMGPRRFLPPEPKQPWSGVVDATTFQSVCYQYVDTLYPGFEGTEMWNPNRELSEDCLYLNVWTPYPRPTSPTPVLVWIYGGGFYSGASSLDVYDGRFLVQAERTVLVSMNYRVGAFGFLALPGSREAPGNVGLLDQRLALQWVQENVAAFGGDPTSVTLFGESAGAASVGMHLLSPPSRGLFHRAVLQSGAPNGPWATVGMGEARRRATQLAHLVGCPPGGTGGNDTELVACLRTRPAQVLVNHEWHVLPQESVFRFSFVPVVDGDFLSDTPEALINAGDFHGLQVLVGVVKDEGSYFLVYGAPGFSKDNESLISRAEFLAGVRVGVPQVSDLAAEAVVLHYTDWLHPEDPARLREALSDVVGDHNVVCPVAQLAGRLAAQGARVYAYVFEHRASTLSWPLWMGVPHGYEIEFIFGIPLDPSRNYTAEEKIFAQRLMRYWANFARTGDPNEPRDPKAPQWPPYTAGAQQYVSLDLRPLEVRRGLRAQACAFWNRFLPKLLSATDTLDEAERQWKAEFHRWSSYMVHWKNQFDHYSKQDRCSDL
Compound,Potency [1],Potency [2],Potency [3]
CC1=C(C)C(=O)C(CCCCC#CCCCC#CCO)=C(C)C1=O,inactive,inactive,inactive
NS(=O)(=O)c1cc2c(cc1C(F)(F)F)NC(Cc1ccccc1)NS2(=O)=O (configuration not stated),38.9 µM (active),inactive,inactive
CC1=C(/C=C/C(C)=C\C=C\C(C)=C\C(=O)O)C(C)(C)CCC1,inactive,inactive,inactive
CCCCC/C=C\CCC=O,inactive,inactive,inactive
Cc1onc(-c2c(Cl)cccc2Cl)c1C(=O)Cl,inactive,inactive,inactive
O=[N+]([O-])c1ccc(O/N=C/c2cc(Br)c(O)c(Br)c2)c([N+](=O)[O-])c1,inactive,inactive,inactive
COc1ccccc1OCCNCC(O)COc1cccc2[nH]c3ccccc3c12 (configuration not stated),inactive,inactive,inactive
Oc1cc2c(cc1O)[C@H]1c3ccc(O)c(O)c3OC[C@@]1(O)C2,inactive,inactive,inactive
CC(C)NCCCC1(C(N)=O)c2ccccc2-c2ccccc21,inactive,inactive,inactive
Nc1nc2ccccc2n1Cc1ccc(F)cc1,inactive,inactive,inactive
CCN(CC)c1ccc2c(-c3ccccc3C(=O)O)c3ccc(=[N+](CC)CC)cc-3oc2c1,inactive,inactive,inactive
CN(C)CCN(Cc1ccccc1)c1ccccn1,inactive,inactive,inactive
CCC(Cc1ccccc1)(C(=O)c1ccc(N2CCOCC2)cc1)N(C)C (configuration not stated),inactive,inactive,inactive
COC(=O)CSc1cc(N=c2sc(=O)n3n2CCCC3)c(F)cc1Cl,inactive,inactive,inactive
